The structures appear in SMILES notation. A number with no mark means an inactive call. Records with an inconclusive call do not appear. Calls of active or inactive are those of the source. Unless noted, calls follow the shape of the dose curve; as a rule, active = well fitted curve in the direction sought with a large enough effect; inconclusive = small, poorly fitted or top-dose-only effect, or another doubt; inactive = no such curve, though single readings can be large; an effect the other way counts as inactive or inconclusive.

Our source for the Potency, activity change, negative = inhibition and outcome values is PubChem BioAssay (NCATS).

In test [1] the target is Tumor susceptibility gene 101 protein (Homo sapiens) (UniProt Q99816). Nature of the test: qHTS Assay for Iinhibitors of HIV-1 Budding by Blocking the Interaction of PTAP/TSG101: Hit Validation (AID 651600). Also: nearly all actives have a fitted effect of over 70% in size. Also: potency is read from the fitted curve at half-maximal effect. In outline: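 Measuring PTAP–Tsg101 interaction by FP: protein at 10 uM and fluorescent peptide at 50 nM (final), buffer 10 mM HEPES pH 7.5 with 0.15 M NaCl, 3 mM EDTA, 0.1 mM TCEP, 0.01% Tween 20; 20 min incubation, r.t.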
Tumor susceptibility gene 101 protein (Homo sapiens), sequence (Q99816 whole entry, looked up): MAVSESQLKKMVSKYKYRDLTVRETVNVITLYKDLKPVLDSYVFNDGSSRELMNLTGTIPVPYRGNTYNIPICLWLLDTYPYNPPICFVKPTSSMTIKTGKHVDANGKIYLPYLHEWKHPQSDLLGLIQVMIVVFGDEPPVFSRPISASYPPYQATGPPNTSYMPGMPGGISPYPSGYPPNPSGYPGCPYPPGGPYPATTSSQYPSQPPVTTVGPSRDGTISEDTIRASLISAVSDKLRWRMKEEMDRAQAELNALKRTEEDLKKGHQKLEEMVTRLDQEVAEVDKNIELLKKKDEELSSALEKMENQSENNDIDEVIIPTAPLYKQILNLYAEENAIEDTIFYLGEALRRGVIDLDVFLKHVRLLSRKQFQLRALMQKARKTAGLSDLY
Background: Quantitative high-throughput screening tests each substance at several concentrations.

Test [2] deals with Rap guanine nucleotide exchange factor 3 (Homo sapiens) (UniProt O95398). Put plainly: Confirmatory qHTS for antagonist of cAMP-regulated guanine nucleotide exchange factor 3 (EPAC1) (AID 1645880). Also: nearly all actives have a fitted effect of over 55% in size. Also: potency is read from the fitted curve at half-maximal effect.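 As to activity, negative = inhibition: plate controls were DMSO only for no effect and full effect of the ATA control for full effect.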 To be noted: EPAC1 Rap1B-BODIPY-GDP exchange, fluorescence; activity, negative = inhibition: at 115 µM (top of the series). In outline: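 Released BODIPY-GDP fluoresces less than Rap1-bound BODIPY-GDP; the signal is followed at 480/540 nm at 5-min intervals over 30 min, after 5 min at room temperature. Reactions contain 100 nM EPAC1, 250 nM RAP1B-BODIPY-GDP and 50 uM GDP; results are normalized to ATA and DMSO.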
Rap guanine nucleotide exchange factor 3 (Homo sapiens), sequence (O95398 whole entry, looked up): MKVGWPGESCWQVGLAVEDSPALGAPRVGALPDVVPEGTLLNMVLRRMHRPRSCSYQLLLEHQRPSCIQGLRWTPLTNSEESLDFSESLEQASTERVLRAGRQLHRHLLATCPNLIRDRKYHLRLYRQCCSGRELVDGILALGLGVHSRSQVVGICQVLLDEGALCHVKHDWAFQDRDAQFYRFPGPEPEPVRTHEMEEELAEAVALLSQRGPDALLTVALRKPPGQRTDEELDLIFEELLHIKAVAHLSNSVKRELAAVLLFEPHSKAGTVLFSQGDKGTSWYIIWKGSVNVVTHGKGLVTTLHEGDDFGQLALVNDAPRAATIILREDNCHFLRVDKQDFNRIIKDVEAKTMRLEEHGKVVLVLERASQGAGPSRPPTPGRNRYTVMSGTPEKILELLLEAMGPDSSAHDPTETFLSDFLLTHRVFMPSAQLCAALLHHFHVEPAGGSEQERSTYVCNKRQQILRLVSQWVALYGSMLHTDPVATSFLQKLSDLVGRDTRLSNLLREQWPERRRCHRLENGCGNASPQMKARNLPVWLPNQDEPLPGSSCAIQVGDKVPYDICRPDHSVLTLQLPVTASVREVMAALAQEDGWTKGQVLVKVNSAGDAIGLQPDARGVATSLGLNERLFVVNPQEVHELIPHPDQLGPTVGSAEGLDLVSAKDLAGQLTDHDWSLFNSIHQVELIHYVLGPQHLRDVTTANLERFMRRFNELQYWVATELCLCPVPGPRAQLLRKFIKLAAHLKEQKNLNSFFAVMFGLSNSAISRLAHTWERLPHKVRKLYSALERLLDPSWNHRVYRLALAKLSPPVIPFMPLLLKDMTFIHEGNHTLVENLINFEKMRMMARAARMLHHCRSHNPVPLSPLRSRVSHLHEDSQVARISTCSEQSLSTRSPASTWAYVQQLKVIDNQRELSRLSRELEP

Test [3] has the same target. Nature of the test: Confirmatory qHTS for agonist of cAMP-regulated guanine nucleotide exchange factor 3 (EPAC1) (AID 1645881). Also: nearly all actives have a fitted effect of over 75% in size. Also: potency is read from the fitted curve at half-maximal effect.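 As to activation: EPAC1 catalysed release of BODIPY-GDP from Rap1B seen as fluorescence loss; 100% = effect of cAMP agonist control.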
Test [4] concerns the target Rap guanine nucleotide exchange factor 4 (Homo sapiens) (UniProt Q8WZA2). Put plainly: Confirmatory qHTS for agonist of cAMP-regulated guanine nucleotide exchange factor 4 (EPAC2) (AID 1645884).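 Also: nucleotide exchange releases bodipy-GDP from Rap1 and this lowers its fluorescence; nearly all actives have a fitted effect of over 65% in size.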 Also: potency is read from the fitted curve at half-maximal effect.
Test [5] shares this target. Nature of the test: Confirmatory qHTS for antagonist of cAMP-regulated guanine nucleotide exchange factor 4 (EPAC2) (AID 1645885). Also: nearly all actives have a fitted effect of over 25% in size. Also: potency is read from the fitted curve at half-maximal effect.
Test [6] has as its target Rap guanine nucleotide exchange factor 3 (Homo sapiens) (UniProt O95398). Put plainly: Counterscreen qHTS for antagonist of cAMP-regulated guanine nucleotide exchange factor 3 (EPAC1) (AID 1645888). Also: % of control where 0% means no effect. The method, boiled down:
(§1)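 Measured: fluorescence of BODIPY-GDP bound to Rap1B, which falls as exchange proceeds. Conditions include 50 uM competing GDP, 5 and 30 min reads, and a later cAMP challenge for antagonist detection.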
(A counterscreen serves to expose hits that act by an unwanted route or on another target.)

For test [7] the target is unchanged. Nature of the test: Counterscreen qHTS for agonist of cAMP-regulated guanine nucleotide exchange factor 3 (EPAC1) (AID 1645889). Also: nearly all actives have a fitted effect of over 40% in size. Also: potency is read from the fitted curve at half-maximal effect. As to activation: % of control where 0% means no effect. The method, boiled down:
as §1

The nature of test [8]: AP1 Signaling Pathway (AID 357; active = well fitted curve in either direction with a large enough effect, not every such curve was filed as active;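 also: ME-180 reporter cells stimulated with EGF at its EC50 level; % is scaled to controls: 0 for no effect and ±100 for the full control effect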). To be noted: ME-180 AP-1-bla reporter, EGF-induced, beta-lactamase ratio, 5 h; at 7.69 µM (top of the series) unless noted. The method, boiled down: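 AP-1-bla ME-180 cells, Opti-MEM + 0.5% dialyzed FBS, plated overnight 37 °C. Cpd titration + EC50 EGF, 5 h 37 °C. CCF4 2.5 h RT; ex 405, em 460/530 ratio → %activity, AC50.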
Test [9] in a line: Stat Signaling Pathway (AID 446; active = well fitted curve in either direction with a large enough effect, not every such curve was filed as active;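 also: ME-180 cervical cancer cells given 40 pM IL-6 alongside compound; SIE-controlled beta-lactamase reporter measured as 460/530 nm FRET emission ratio; % is scaled to controls: 0 for no effect and ±100 for the full control effect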). The method, boiled down: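 FRET read-out (405 nm excitation, 460/530 nm emission) of a beta-lactamase reporter under a STAT-inducible element in ME-180 cervical carcinoma cells. Cells with compound receive 40 pM IL-6 for 5 h. Values are normalised to AC90 stimulation and AC90 JAK-inhibitor controls.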
In test [10] the target is Glucocorticoid receptor (Homo sapiens) (UniProt P04150). Nature of the test: GR-GFP Redistribution (AID 450;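 active = compounds whose dose series gives a full or clear partial fitted curve of increased nuclear translocation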; also: potency is read from the fitted curve at half-maximal effect). The following applies: U2OS GR-GFP nuclear translocation, laser cytometry, 2 h.
Glucocorticoid receptor (Homo sapiens), sequence (P04150 whole entry, looked up): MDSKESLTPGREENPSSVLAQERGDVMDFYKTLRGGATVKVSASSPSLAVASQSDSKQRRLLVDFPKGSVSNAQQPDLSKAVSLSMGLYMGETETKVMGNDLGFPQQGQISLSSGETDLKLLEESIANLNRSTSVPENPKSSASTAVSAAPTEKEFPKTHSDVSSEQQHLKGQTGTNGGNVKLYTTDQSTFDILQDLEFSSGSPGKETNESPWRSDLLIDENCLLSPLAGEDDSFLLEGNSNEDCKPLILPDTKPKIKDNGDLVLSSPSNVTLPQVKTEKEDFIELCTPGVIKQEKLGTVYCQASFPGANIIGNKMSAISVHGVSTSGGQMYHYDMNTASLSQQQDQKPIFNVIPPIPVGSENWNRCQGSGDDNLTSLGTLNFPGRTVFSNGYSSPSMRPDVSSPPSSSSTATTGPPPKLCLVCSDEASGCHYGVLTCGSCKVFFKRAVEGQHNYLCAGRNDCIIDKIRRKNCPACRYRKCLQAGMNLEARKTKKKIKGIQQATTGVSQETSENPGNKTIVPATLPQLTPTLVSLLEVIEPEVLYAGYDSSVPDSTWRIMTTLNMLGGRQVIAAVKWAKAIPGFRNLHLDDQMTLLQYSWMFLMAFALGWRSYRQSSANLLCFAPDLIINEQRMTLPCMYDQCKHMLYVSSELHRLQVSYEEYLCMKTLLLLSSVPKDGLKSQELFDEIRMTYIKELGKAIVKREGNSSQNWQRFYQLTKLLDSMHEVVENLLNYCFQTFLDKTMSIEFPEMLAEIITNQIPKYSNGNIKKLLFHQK
A short description of test [11]: qHTS Assay for Identification of Small Molecule Agonists for Hypoxia Response Element Signaling Pathway (AID 914; active = well fitted activation curve with a large enough effect in the signal ratio, with a control signal flat, not every such curve was filed as active; the % refers to the signal ratio; also: potency is read from the fitted curve at half-maximal effect). To be noted: ME-180 (cervical carcinoma) HRE-bla reporter, beta-lactamase ratio, CoCl2, 17 h; activation: hits give high values. The method, boiled down:
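ME-180 cells carrying an HRE-driven beta-lactamase reporter were treated with compounds in a titration series plus an EC50 level of CoCl2 for 17 h at 37 degrees Celsius; CCF4 readout as the 460nm/530nm ratio gave AC50 values.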

Test [12] has as its target Lysosomal acid glucosylceramidase (Homo sapiens) (UniProt P04062). Nature of the test: Glucocerebrosidase-p2 (AID 348; in the data active = potency below about 10 µM; also: potency is read from the fitted curve at half-maximal effect). To be noted: purified GBA, blue fluorogenic substrate, 40 min. In outline:
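Normal human glucocerebrosidase (0.2 nM) with blue fluorogenic substrate (80 uM final) in citrate/phosphate pH 5.9 with 10mM sodium taurocholate, 0.01% tween-20; 40 min RT, NaOH/glycine stop; fluorescence Ex 365/Em 440; AC50 from a titration from 0.6 nM upwards.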

The target of test [13] is Cytochrome P450 1A2 (Homo sapiens) (UniProt P05177). Put plainly: p450-cyp1a2 (AID 410; calls by dose curve; also: potency is read from the fitted curve at half-maximal effect). In outline: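 Read-out is luminescence from luciferin produced by CYP1A2 demethylation of Luciferin-ME (100uM, at Km). Detection reagent stopped the 60 min NADPH-dependent reaction; signals were normalized to 57 uM furafylline.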
Test [14] has as its target Mitogen-activated protein kinase 10 (Mus musculus) (UniProt Q61831). Put plainly: JNK3 AlphaScreen Assay (AID 530; active = well fitted curve in either direction with a large enough effect, not every such curve was filed as active;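 also: kinase came from lysate of stimulated human HepG2 cells; signal reports phosphorylation of biotinylated GST-cJun 1-79 at Ser73 with 10 µM ATP; % is scaled to controls: 0 for no effect and ±100 for the full control effect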). In outline:
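Biotinylated GST-cJun(1-79) served as substrate for JNK3 in HepG2 lysates stimulated with IL-1beta and TNF-alpha. ATP was 10 uM final, pH 7.6. Ser73 phosphorylation was quantified by AlphaScreen (680 nm excitation).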
(Bead proximity is the source of the signal in Alpha formats.)

Test [15] deals with 3',5'-cyclic-AMP phosphodiesterase 4B (Homo sapiens) (UniProt Q07343). Nature of the test: qHTS Assay for Inhibitors of PDE-IV (AID 607; active = well fitted activation curve with a large enough effect in the main read-out, with a control signal flat, not every such curve was filed as active; also: % of control where 0% means no effect). The method, boiled down:
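Cell-based read-out of cAMP via a modified cyclic nucleotide-gated channel and membrane potential dye (535/590 nm) in HEK293 cells expressing PDE4 endogenously. Compounds tested up to 22.9 uM final; 100 uM RO 20-1724 reference.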

For test [16], the target named is Cytochrome P450 2D6 (Homo sapiens) (UniProt P10635). Nature of the test: qHTS Assay for Inhibitors and Substrates of Cytochrome P450 2D6 (AID 891). Also: potency is read from the fitted curve at half-maximal effect; nearly all actives have a fitted effect of over 60% in size. The method, boiled down:
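Luminescent read-out of luciferin formed by 5 nM human CYP2D6 demethylating 30 uM Luciferin-ME EGE (Km level) over 60 min at room temperature after NADPH regeneration addition. Data normalized to full inhibition by 1.43 uM quinidine.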

Test [17] concerns the target Cytochrome P450 2C19 (Homo sapiens) (UniProt P33261). Put plainly: qHTS Assay for Inhibitors and Substrates of Cytochrome P450 2C19 (AID 899). Also: potency is read from the fitted curve at half-maximal effect; nearly all actives have a fitted effect of over 60% in size. The method, boiled down:
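In 50mM KPO4, the reaction held 5nM enzyme and KM-level (10uM) Luciferin-H EGE; it ran 60 min at 37C after NADPH regeneration and a 10 min compound preincubation. Luminescence values were scaled to 57uM ketoconazole as complete inhibition.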

Test [18] deals with Tyrosyl-DNA phosphodiesterase 1 (Homo sapiens) (UniProt Q9NUW8). Nature of the test: Confirmation Assay for Inhibitors of Tyrosyl-DNA Phosphodiesterase (TDP1) (AID 489007). Also: potency is read from the fitted curve at half-maximal effect; nearly all actives have a fitted effect of over 40% in size. To be noted: recombinant human TDP1 enzymatic activity, dose-response. In outline: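 Loss of AlphaScreen signal reports Tdp1 cleavage of a dual-labelled DNA substrate. Conditions: 1 nM E. coli-derived enzyme, 15 nM substrate, 15 min compound preincubation, 5 min reaction, 10 min bead incubation, all at room temperature.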

A short description of test [19]: qHTS for Inhibitors of the vitamin D receptor (VDR): Hit Validation using a Texas Red Assay (AID 602201). Also: % is scaled to controls: 0 for no effect and ±100 for the full control effect. The method, boiled down: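 Fluorescence polarization (Ex 595/Em 615 nm) of Texas Red (7 nM) with 1.5 uM VDR-LBD and LG19078 (final concentrations). Compounds were incubated for 2 hours at room temperature.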

Rap guanine nucleotide exchange factor 4 (Homo sapiens), sequence (Q8WZA2 whole entry, looked up): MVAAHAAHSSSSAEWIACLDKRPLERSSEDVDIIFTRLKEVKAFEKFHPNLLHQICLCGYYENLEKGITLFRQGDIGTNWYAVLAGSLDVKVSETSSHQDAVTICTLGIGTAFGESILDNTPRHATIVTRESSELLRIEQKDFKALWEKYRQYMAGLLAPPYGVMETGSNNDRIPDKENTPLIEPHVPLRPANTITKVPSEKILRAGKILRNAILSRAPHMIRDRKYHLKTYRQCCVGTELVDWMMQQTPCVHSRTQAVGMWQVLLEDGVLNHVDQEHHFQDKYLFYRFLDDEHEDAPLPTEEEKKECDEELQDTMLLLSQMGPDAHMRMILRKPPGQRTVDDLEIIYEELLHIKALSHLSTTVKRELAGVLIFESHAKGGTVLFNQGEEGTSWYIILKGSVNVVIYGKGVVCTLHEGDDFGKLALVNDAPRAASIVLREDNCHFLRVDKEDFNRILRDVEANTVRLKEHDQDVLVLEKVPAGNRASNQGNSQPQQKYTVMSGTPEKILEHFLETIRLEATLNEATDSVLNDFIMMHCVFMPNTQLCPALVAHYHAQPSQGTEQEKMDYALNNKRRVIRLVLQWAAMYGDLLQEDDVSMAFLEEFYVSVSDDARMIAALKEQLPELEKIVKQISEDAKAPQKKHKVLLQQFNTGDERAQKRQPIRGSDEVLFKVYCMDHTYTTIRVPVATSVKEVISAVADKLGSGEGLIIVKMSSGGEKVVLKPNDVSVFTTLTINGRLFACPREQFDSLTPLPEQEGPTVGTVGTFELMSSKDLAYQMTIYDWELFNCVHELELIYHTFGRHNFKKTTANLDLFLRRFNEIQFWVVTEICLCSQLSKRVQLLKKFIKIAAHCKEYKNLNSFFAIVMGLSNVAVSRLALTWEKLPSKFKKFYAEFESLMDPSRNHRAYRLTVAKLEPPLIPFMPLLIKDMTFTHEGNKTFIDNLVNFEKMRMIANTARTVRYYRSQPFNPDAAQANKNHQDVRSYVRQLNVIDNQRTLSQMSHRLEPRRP
Cytochrome P450 2C19 (Homo sapiens), sequence (P33261 whole entry, looked up): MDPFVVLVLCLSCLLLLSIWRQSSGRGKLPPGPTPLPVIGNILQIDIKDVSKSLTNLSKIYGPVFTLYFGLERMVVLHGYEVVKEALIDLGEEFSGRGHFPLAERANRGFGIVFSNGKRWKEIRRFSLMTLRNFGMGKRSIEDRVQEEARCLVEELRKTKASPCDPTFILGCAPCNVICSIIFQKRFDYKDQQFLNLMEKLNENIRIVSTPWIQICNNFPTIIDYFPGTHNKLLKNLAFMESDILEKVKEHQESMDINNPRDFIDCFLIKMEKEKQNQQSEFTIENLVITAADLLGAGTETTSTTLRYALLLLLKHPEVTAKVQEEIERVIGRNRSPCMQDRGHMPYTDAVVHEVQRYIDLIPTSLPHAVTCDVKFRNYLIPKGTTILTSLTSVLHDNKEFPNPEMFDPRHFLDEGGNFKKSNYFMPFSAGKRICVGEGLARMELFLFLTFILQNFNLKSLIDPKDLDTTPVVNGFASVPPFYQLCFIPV
Lysosomal acid glucosylceramidase (Homo sapiens), sequence (P04062 whole entry, looked up): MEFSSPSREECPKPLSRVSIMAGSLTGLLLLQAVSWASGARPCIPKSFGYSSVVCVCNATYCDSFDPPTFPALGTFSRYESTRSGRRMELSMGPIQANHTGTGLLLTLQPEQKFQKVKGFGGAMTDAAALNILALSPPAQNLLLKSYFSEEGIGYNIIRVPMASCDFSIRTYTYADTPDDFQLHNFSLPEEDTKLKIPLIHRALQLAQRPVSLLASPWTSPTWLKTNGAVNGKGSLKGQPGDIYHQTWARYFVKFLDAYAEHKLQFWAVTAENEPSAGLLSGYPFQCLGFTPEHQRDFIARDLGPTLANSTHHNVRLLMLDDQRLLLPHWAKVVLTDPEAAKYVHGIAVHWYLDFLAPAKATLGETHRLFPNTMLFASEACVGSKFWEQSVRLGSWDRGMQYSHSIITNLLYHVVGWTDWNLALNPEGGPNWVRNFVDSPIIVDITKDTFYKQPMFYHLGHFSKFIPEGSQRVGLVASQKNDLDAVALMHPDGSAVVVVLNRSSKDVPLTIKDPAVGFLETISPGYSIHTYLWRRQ
3',5'-cyclic-AMP phosphodiesterase 4B (Homo sapiens), sequence (Q07343 whole entry, looked up): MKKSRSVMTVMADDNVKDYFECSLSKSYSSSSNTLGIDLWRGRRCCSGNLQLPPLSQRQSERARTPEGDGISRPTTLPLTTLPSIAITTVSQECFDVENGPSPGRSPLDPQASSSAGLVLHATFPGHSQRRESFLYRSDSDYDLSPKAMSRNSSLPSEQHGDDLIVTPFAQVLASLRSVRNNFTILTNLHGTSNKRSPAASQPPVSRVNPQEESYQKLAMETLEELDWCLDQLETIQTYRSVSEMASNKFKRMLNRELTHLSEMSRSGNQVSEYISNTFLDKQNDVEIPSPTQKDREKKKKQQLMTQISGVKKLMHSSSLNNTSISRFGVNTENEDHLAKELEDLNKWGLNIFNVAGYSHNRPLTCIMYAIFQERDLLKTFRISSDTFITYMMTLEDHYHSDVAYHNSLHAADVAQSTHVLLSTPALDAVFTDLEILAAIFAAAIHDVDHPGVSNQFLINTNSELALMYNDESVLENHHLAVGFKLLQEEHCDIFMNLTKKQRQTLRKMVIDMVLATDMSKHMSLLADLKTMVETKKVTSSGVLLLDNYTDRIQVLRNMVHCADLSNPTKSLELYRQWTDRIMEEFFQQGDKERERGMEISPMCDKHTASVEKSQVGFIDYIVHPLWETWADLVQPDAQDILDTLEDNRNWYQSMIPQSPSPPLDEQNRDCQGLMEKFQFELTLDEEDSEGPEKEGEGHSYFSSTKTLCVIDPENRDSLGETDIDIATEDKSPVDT

For `Cc1ccc(-c2cn3nc(-c4ccccc4)c(-c4ccccc4)nc3n2)cc1`, the Potency in [1] was 25.9 µM (active). The Potency entry in test [2], in [3], in test [4], in [5], in [6] and in [7] was “inactive” throughout.

Regarding `Cn1c(/C(C#N)=C/c2ccc(-c3ccc(S(N)(=O)=O)cc3)o2)nc2ccccc21`, the Potency entry in [1], in test [2], in test [3], in test [4] and in test [6] was “inactive” in each case. Also, the Potency in [5] is 95.3 µM (active).

In the case of `CSC1=NSC2=NC(=O)/C(=C/c3coc4ccccc4c3=O)C(=N)N12`, the Potency in [1] was 18.3 µM (active); in test [3], 89.1 µM (active); in [4] it was 100 µM (active); in test [7], 39.8 µM (active). Moreover, the Potency entry in [2], in test [5] and in test [6] was “inactive” throughout.

As to `CCCCCCc1cc2cc(C(=O)NC)c(=N)oc2cc1O`, the activity change, negative = inhibition in test [8] is -13% [at 17.2 µM]. Moreover, the molecule was called inactive in test [9]. For the same molecule, the Potency was more than 20.6 µM in test [10], 3.98 µM (active) in [11], 89.1 µM (active) in test [3] and 100 µM (active) in [4]. For the same molecule, the Potency entry in test [2], in [5] and in [6] was “inactive” in each case.

Turning to `CC(C)=CCC1=C(OCC(=O)O)C(=O)c2ccccc2C1=O`, the Potency in test [12] was more than 11.4 µM; in test [13] it was 0.501 µM (active); in [10] it was more than 46 µM; in [16], 3.16 µM (active); in test [17], 1.26 µM (active); in test [2], 84.9 µM (active). Moreover, the results for the activity change, negative = inhibition in test [8] and in test [14] were 18.8% and 15.2% [at 11.4 µM], respectively. Moreover, the molecule was classed as inactive in test [9]. In addition, the Potency entry in test [15], in test [3], in test [4], in [5] and in test [6] was “inactive” throughout.

Regarding `COc1ccc(CNC(=O)C(C#N)c2nc3ccccc3nc2N2CCCC2)cc1` (stereo not drawn), the Potency in test [1] is 9.19 µM (active). Moreover, the Potency result in [2], in test [3], in [4], in test [5], in test [6] and in [7] was “inactive” each time.

As to `Fc1ccc(N2N=C(c3cccs3)CC2c2ccccc2)cc1` (stereo not drawn), the Potency in test [18] is 28.2 µM (active). Besides, the Potency result in test [2], in test [3], in test [4], in test [5] and in test [6] was “inactive” each time.

As to `CC1=NOC(=O)/C1=C\c1ccc(-c2ccccc2Br)o1`, the Potency result in test [19], in test [3], in test [4], in test [5], in test [6] and in test [7] was “inactive” each time. Moreover, the Potency in [2] is 21.3 µM (active).
